Source: PubChem (The Scripps Research Institute Molecular Screening Center)
This is a sample that favours compounds with a hit; in the whole collection about 3.4% have one here.
PAFAH1B3 FP inh = blocks human PAF acetylhydrolase 1B catalytic subunit 3; Q15102; inhibition, % at 3.39 µM; recombinant PAFAH1B3, FP-rhodamine probe, fluorescence polarization; 0.28% of 340,000 active;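 active = inhibition above the screen-wide average of all tested compounds plus 3 SD, cut at about 25% in these data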
Target sequence (Q15102 whole entry, looked up): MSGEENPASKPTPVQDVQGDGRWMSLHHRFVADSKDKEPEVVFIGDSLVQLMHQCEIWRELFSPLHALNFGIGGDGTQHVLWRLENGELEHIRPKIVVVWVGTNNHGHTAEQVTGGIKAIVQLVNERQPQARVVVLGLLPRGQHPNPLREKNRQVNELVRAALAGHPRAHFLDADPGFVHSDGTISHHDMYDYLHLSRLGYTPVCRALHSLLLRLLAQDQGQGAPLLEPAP
pPAFAH FP inh = pPAFAH (human) enzyme inhibition; recombinant pPAFAH, FP-rhodamine probe fluorescence polarization; inhibition, % at 3.39 µM; 1.5% of 330,000 active;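 active = inhibition above the mean inhibition across the screen plus 3 SD, cut at about 25% in these data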;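 also: inhibitors block binding of the rhodamine activity-based probe so polarization drops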
PP5 inh = inhibitors of human protein phosphatase 5 (PP5). P53041. 0.18% of 320,000 active. inhibition, % at 6.7 µM. purified PP5c, OMFP substrate fluorescence;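 active = inhibition above the campaign's mean inhibition across all tested compounds plus 3 SD, cut at about 9.5% in these data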
PAFAH2 inh = inhibitors of human PAFAH2; Q99487; inhibition, % at 3.39 µM; recombinant PAFAH2, FP-rhodamine activity probe, fluorescence polarization; AID 492956; 0.99% of 340,000 active;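 active = inhibition above the mean over all tested compounds plus 3 SD, cut at about 30% in these data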;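 also: inhibitors block probe labeling of enzyme so polarization drops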
PP1 inh = PP1-alpha (human) inhibition in PP5 counter-screen. P62136. purified PP1alpha, OMFP fluorescence. inhibition, % at 6.7 µM. 0.9% of 320,000 active;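 active = inhibition above the mean inhibition of all tested compounds plus 3 SD, computed separately for each screening campaign, cut at about 15% in these data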
PAFAH1B2 FP inh = blocks human PAF acetylhydrolase 1b catalytic subunit 2 | recombinant PAFAH1B2, FP-rhodamine activity probe, fluorescence polarization | 1.2% of 340,000 active | inhibition, % at 3.39 µM | P68402;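 active = inhibition above the mean of all tested compounds plus 3 SD, cut at about 24% in these data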
Target sequence (P68402 whole entry, looked up): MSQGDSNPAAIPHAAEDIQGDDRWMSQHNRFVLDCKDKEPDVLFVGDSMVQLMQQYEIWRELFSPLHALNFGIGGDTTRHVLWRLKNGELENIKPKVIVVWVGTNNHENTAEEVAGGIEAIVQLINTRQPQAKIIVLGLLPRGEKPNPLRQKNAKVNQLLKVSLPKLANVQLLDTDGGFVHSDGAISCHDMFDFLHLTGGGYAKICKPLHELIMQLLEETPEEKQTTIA
PP5 conf = PP5 (human) inhibition, confirmation. shares compounds with PP5 inh. inhibition, % at 6.7 µM. 22% of 460 active. Purified PP5, fluorogenic phosphatase substrate, fluorescence. AID 2331; in the data active = inhibition above about 9.5%
PP1 counter 3x = counter-screen for PP5 inhibitors: human PP1 phosphatase inhibition | shares compounds with PP5 inh | PP1 enzyme, fluorescent phosphatase substrate | inhibition, % at 6.7 µM | 4% of 460 active | AID 2355; in the data active = inhibition above about 16%
Of the large screens only hits and unclear results are named; the others gave an inactive call (follow-up assays come after a bar, where shown).

Nc1c(C(=O)NCc2ccc3c(c2)OCO3)c2nc3ccccc3nc2n1CCCN1CCOCC1	PP5 inh 9.7 | PP5 conf 13 | PP1 counter 3x inactive
CNc1nc(OCC(F)(F)F)nc(OCC(F)(F)F)n1	none
COc1ccc(-n2nc(C(=O)NCC(=O)Nc3cc(OC)c(OC)c(OC)c3)c3ccccc3c2=O)cc1OC	none
COc1ccccc1N1CCN(CCN2C(=O)C3CCCCN3C2=O)CC1 (configuration not stated)	none
Cc1ccc(CNC(=O)c2ccc(C#CC(C)(C)O)s2)cc1	PP5 inh 9.6 | PP5 conf inactive | PP1 counter 3x inactive
CCn1cc(C(=O)NCC(OC)OC)c(=O)c2cc(S(=O)(=O)N3CCC(C)CC3)ccc21	none
CN(C)C(=O)Cn1c(SCC(=O)NC2CCCCC2)nc2ccccc21	PP5 inh 10.0 | PP5 conf inactive | PP1 counter 3x inactive
O=C(NNc1cc(N2CCCC2)nc(N2CCCC2)n1)c1ccc([N+](=O)[O-])cc1	PP5 inh 11 | PP5 conf 34 | PP1 counter 3x inactive
O=[N+]([O-])c1ccc(Sc2nccn2Cc2ccccc2)c([N+](=O)[O-])c1	none
Cc1noc(C)c1NC(=O)N(C)C[C@@H]1Oc2ccc(NC(=O)C3CCCCC3)cc2C(=O)N([C@@H](C)CO)C[C@H]1C	none (no result: PP5 inh, PP1 inh)
CC(C)C[C@H](NC(=O)c1[nH]cnc1C(=O)N[C@H](C)c1ccccc1)C(=O)OC(C)(C)C	PP5 inh 10 | PP5 conf inactive | PP1 counter 3x inactive
CC1(C)C=Cc2c(ccc3c2OC[C@H](c2ccc(O)cc2O)C3)O1	PP5 inh 9.6 | PP5 conf inactive | PP1 counter 3x inactive
CC(=O)Nc1c(S(=O)(=O)c2ccccc2)c2nc3ccccc3nc2n1Cc1ccccc1	none
CC(C#N)(Cc1ccccc1)Nc1ccccc1 (configuration not stated)	none
CO/N=C(\CCC(=O)O)c1cccs1	PP5 inh 9.7 | PP5 conf inactive | PP1 counter 3x inactive
N#C/C(=C/c1cccc(O)c1)C(=O)NCc1ccc(Cl)cc1	none
Clc1cccc(Cl)c1CSc1nnc2ccccn12	none
O=C(OCc1nc2ccccc2s1)c1ccc(Br)s1	none
CCOc1ccc(CN(C)CC(=O)Nc2ccc([N+](=O)[O-])cc2Cl)cc1	none
CCOC(=O)c1ccc(CC(=O)c2ccc(O)cc2O)o1	none
CCOC(=O)CNC(=O)c1cc(C)oc1C	PP5 inh 14 (no result: PAFAH1B3 FP inh, PAFAH2 inh, PAFAH1B2 FP inh) | PP5 conf inactive | PP1 counter 3x inactive
COc1ccc(C2=Nn3c(nnc3-c3ccncc3)SC2)cc1	PP5 inh 12 | PP5 conf inactive | PP1 counter 3x inactive
COc1ccc(C2=NN(C(=O)CN3CCCCC3)C(c3ccc(OC)cc3)C2)cc1 (configuration not stated)	PP5 inh 17 | PP5 conf inactive | PP1 counter 3x inactive
Oc1ccc(N=Cc2ccc(-c3cccs3)s2)cc1	PP5 inh 11 | PP5 conf inactive | PP1 counter 3x inactive
Cc1cc(CC(=O)O)c2oc(-c3ccoc3)cc(=O)c2c1	none (no result: PAFAH1B3 FP inh, PAFAH2 inh, PAFAH1B2 FP inh)
CC(C)C[C@H](NC(=O)c1nc[nH]c1C(=O)N[C@@H](CC(C)C)C(=O)OC(C)(C)C)C(=O)OC(C)(C)C	PP5 inh 10 | PP5 conf inactive | PP1 counter 3x inactive
Cc1c(N=c2c(=O)c3ccccc3c2=O)c(=O)n(-c2ccccc2)n1C	PP5 inh 13 (no result: PAFAH1B3 FP inh, PAFAH2 inh, PAFAH1B2 FP inh) | PP5 conf 35 | PP1 counter 3x inactive
Cc1c(-c2ccn[nH]2)cc(NC(=O)c2ccc(Cl)cc2)c(=O)n1N	none (no result: PAFAH1B3 FP inh, PAFAH2 inh, PAFAH1B2 FP inh)
N=C1S/C(=C\c2ccco2)C(=O)N1c1nccs1	none
CC(=O)N1CCN(c2ccccc2NC(=O)COc2ccc(Br)cc2)CC1	none
COc1ccccc1/C=N/Nc1cc(N(C)C)nc(N(C)C)n1	PP5 inh 18 | PP5 conf 30 | PP1 counter 3x inactive
O=C(CNC(=O)/C=C/c1ccco1)N=Nc1c(O)[nH]c2ccccc12	none
